# Sampled rows, rich in hits. Any-hit rate of the full collection: about 2.4%.
# HepG2 tox – counter-screen for TGF-b inhibitors: cytotoxicity in HepG2 cells. HepG2 CAGA-GFP viability, ATP luminescence, 18 h. Potency, µM (titrated, usually from 46.1 µM), without a hit: at the highest dose activity change, negative = cytotoxicity, hits mostly cytotoxic. actives 0.76% (n = 410,000)
#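 HepG2 CAGA-GFP cells (1000/well, DMEM with 1% FBS) received compound, then TGF-beta at 500 pg/mL final, and were incubated 18 hours at 37 degrees C. Viability was read by CellTiter-Glo luminescence. Media-only wells were set as complete cell-killing and DMSO as no toxicity.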
# ATXN2 expr inh – ATXN2 expression inhibition; HEK-293 ATXN2-luciferase reporter, luminescence, 24 h; Potency, µM (doses to about 57 µM), for the others: at the top dose activity change, negative = inhibition, hits mostly inhibitors; actives 0.72% (n = 360,000); also: % is scaled to controls: 0 for no effect and ±100 for the full control effect; nearly all actives have a fitted effect of over 55% in size
#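 ATXN2-luciferase reporter cells (luciferase flanked by upstream and downstream ATXN2 gene portions) were treated 24 h at 37 °C with compounds at up to 57 uM. SteadyGlo luminescence gave expression; GF-AFC fluorescence gave viability.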
# Anesthetic bind – binds horse apoferritin like a general anesthetic; P02791; actives 0.074% (n = 350,000); AID 485281; Potency, µM (doses to about 77.5 µM), for inactives: at the top dose activity change, negative = displacement, most hits filed as inhibitors; apoferritin/1-aminoanthracene competitive binding, fluorescence; also: % is scaled to controls: 0 for no effect and ±100 for the full control effect; nearly all actives have a fitted effect of over 20% in size
# Target sequence (P02791 2-175 limits assumed): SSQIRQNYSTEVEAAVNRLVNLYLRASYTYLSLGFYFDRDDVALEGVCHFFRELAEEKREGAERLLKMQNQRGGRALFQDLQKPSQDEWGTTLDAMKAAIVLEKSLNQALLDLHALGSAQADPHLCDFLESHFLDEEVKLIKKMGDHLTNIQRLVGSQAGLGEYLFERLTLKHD
#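 Horse-spleen apoferritin (10 uM) in 50% saturated 1-aminoanthracene in PBS was incubated 10 min at room temperature with compound. Fluorescence (ex 380, em 535 nm) was normalized to free and bound 1-AMA, with concentration-response fitted by a four-parameter Hill equation.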
# S2 tox – reduces viability in counter-screen for ATXN expression inhibitors. S2 cells (HEK-293 line with an ATXN2-luciferase reporter) viability, CellTiter-Fluor protease fluorescence, 24 h. Potency, µM (highest dose often 56.7 µM), usual class: cytotoxic. actives 0.49% (n = 400,000). AID 651635; also: nearly all actives have a fitted effect of over 40% in size
# TGFb inhibitor – TGF-b pathway inhibition; AID 588855; actives 1.2% (n = 410,000); HepG2 CAGA-GFP TGF-b/SMAD3 reporter, GFP fluorescence, 18 h; TGF-beta stimulated, 500 pg/mL final; Potency, µM (highest dose often 46.1 µM), for the others: at the highest dose activity, negative = inhibition, hits mostly inhibitors; also: % is scaled to controls: 0 for no effect and ±100 for the full control effect; nearly all actives have a fitted effect of over 65% in size
#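 GFP signal (ex488/em500-530) from TGF-beta-stimulated HEPG2 CAGA-GFP cells, 500 pg/mL final, 18 h at 37 degrees C in DMEM plus 1% FBS, normalized to unstimulated and DMSO-stimulated controls.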
# * hit, by the source's call; i = inactive; u = inconclusive; x = not tested or not shown; ! = not active in a repeat; [ ] = remark or other dose. Calls follow the shape of the dose curve; as a rule, active = well fitted curve in the direction sought with a large enough effect; inconclusive = small, poorly fitted or top-dose-only effect, or another doubt; inactive = no such curve, though single readings can be large; an effect the other way counts as inactive or inconclusive. Potency is read from the fitted curve at half-maximal effect.
SMILES,HepG2 tox,ATXN2 expr inh,Anesthetic bind,S2 tox,TGFb inhibitor
Cc1c(O)ccc(/C=N/Nc2nc(-c3cccnc3)nc3ccccc23)c1O,6.3µM*,x,-6%,u,u
CN(C)c1cc[n+](CC(=O)c2ccc(-c3ccccc3)cc2)cc1,-28%,2.8µM*,-20%,i,u
CCOc1cccc(CNc2ccc(O)cc2)c1OCc1ccc(Cl)cc1Cl,-38%,u,u,u,u
CCOC(=O)c1ccc(NC(=S)NC2CC(C)(C)NC(C)(C)C2)cc1,11µM*,u,-11%,u,u
CCc1ccc(NC(=O)c2[nH]c(C)c(C(C)=O)c2C)cc1,-15%,55%,34%,i,-10%
C[C@@H]1CN(Cc2ccc(F)cc2)[C@@H](C)CN1C(=O)c1cc2c(C(=O)C(=O)N(C)C)cn(C)c2cc1Cl,x,-17%,x,x,x
CC(C)(C)CC(C)(C)N=C1Nc2ccc(Cl)cc2NC12C[C@H]1CCC(=O)N3CC[C@@H](C2)[C@@H]13 (stereo partly drawn),10µM*,x,x,x,u
O=C(Cc1cccs1)N/N=C\c1ccc([N+](=O)[O-])s1,-15%,x,-23%,u,u
CC(=O)N[C@@H](C)C(=O)NCC1Cc2cc(C)cc(-c3cnccn3)c2O1 (stereo partly drawn),x,x,x,i,x
CCN(CCCNC(=O)c1cc2c(Cl)nc3ccccc3c2s1)Cc1ccccc1,-85%,u,-11%,u,-104%
CCOC(=O)c1ccc(-n2c(CCC(=O)O)ccc2-c2ccccc2)cc1O,-49%,9%,4%,i,u
CCN(CC)CCN,x,3%,x,i,x
COc1ccc(CN(C)C[C@@H]2OCCCC[C@H](C)Oc3ccc(NC(=O)Nc4ccc(F)cc4)cc3C(=O)N([C@H](C)CO)C[C@H]2C)cc1,25µM*,u,x,18µM*,u
C[C@H](CO)N1C[C@H](C)[C@H](CN(C)CC2CCCCC2)Oc2ccc(NS(=O)(=O)c3ccc(F)cc3)cc2CC1=O,-105%,u,x,28µM*,u
Nc1ccc(O)cc1,14µM*,-7%,x,u,4.5µM*
Cc1cccc2sc(N(Cc3cccnc3)C(=O)CCS(=O)(=O)c3ccccc3)nc12,20µM*,x,-6%,x,11µM*
c1ccc2c(c1)[nH]c1c(N3CCN(C4CCCCC4)CC3)ncnc12,-46%,-25%,6.3µM*,i,-1%
CCCC(=O)Nc1sc(C)c(-c2ccc(OC)cc2)c1C#N,1%,-13%,7%,i,5%
COc1ccc(OC)c(Nc2c3c(nc4ccccc24)CCC3)c1,-14%,0%,5%,u,11µM*!
Cc1ccc2nc3c(c(Nc4ccc(C)c(C)c4)c2c1)CCC3,-28%,u,-8%,18µM*,u
O=C(Nc1ccc(Cl)c(C(F)(F)F)c1)C1Cc2c(-c3ccc4c(c3)OCO4)ccnc2O1 (stereo not drawn),-31%,u,x,i,11µM*
CCN(c1ccccc1)S(=O)(=O)c1ccc2[nH]cc(C(=O)NC3CCCCC3)c(=O)c2c1,-101%,u,u,u,7.9µM*
Cc1cccc(NC(=O)CSc2nc(=O)n(Cc3cccnc3)c3c2CCC3)c1,-33%,-15%,-17%,i,18µM*
COc1cc(OC)c(S(=O)(=O)Nc2ccc(C)cn2)cc1NC(C)=O,10µM*,10%,-2%,i,-13%
CC1(C)COCN1S(=O)(=O)c1ccc(C(=O)Nc2nnc(-c3ccc(Cl)s3)o2)cc1,-5%,7.9µM*,-11%,u,-9%
SMILES,HepG2 tox,ATXN2 expr inh,Anesthetic bind,S2 tox,TGFb inhibitor
C=CC[C@@H]1C=C[C@@H](O/N=C\C[C@@H]2C=C[C@H](OC(C)=O)[C@H](COC(C)=O)O2)[C@@H](CO)O1,x,x,0%[15.3 µM],x,x
CCCCn1c(NC(=O)c2ccccc2Cl)c(C#N)c2nc3ccccc3nc21,-59%,u,50%,i,u
COC(=O)C/C=C\[C@@H](C)[C@@H](/C=N\O[C@@H](C)CN1CCCCc2nc(C)c(C)cc21)OC,x,x,-5%[15.3 µM],x,x
COc1cc2c(cc1OC)C(c1ccc(-c3ccc(Cl)cc3Cl)o1)=NCC2,-65%,u,-9%,u,14µM*
CC(=O)Nc1ccc(C2Sc3ccccc3NC3=C2C(=O)c2ccccc23)cc1 (stereo not drawn),-26%,12%,-6%,16µM*,u
CCN(CC)CCN(C(=O)c1ccc(C(=O)c2ccccc2)cc1)c1nc2cc3c(cc2s1)OCO3,-8%,-16%,u,i,-2%
Cn1c(CCC(=O)O)nc2cc(S(=O)(=O)N3CCCCC3)ccc21,2%,10%,x,i,3%
C[C@@H]1c2ccccc2N2C[C@H](Cc3ccc(C(=O)c4ccccc4)cc3)C[C@@H]12,-27%,0%,x,i,-14%
COc1ccc(CN([C@H](CO)CC(C)C)S(=O)(=O)N(Cc2ccccc2)[C@H](CO)CC(C)C)cc1,11µM*!,u,x,x,u
Cc1cccc(OCCc2nnc(N)s2)c1C,-11%,-8%,u,i,20µM*
O=C(CCCC(=O)c1ccc(O)cc1)c1ccc(O)cc1,-1%,91%,x,i,1%
CCCCCCCCCCOC(=O)Cn1c(COc2ccc(Cl)cc2)[n+](C)c2ccccc21,13µM*,x,u,x,13µM*
CCc1ccc2c(c1)NC(=O)C2(C)Cc1ccc(C(F)(F)F)o1 (stereo not drawn),-42%,u,x,u,u
CCOc1ccc(C2C(C#N)=C(N)Oc3cc(C)n(CCN(C)C)c(=O)c32)cc1OCC (stereo not drawn),14%,-1%,5%,i,12%
